Screens deposited in PubChem by Paczesny and Yang Labs, IUPUI and University of Michigan.
Only a selection was taken, and hits are over-represented in it overall.
ST2 inh – inhibitors of human ST2 (IL1RL1) binding to IL-33; Q01638; AlphaLISA ST2-Fc/biotin-IL-33 interaction, 1 h; inhibition, % for hits at 17 µM; hit rate 2.3% among 78,000; in the data active means inhibition above about 30%
Target sequence (Q01638 whole entry, looked up): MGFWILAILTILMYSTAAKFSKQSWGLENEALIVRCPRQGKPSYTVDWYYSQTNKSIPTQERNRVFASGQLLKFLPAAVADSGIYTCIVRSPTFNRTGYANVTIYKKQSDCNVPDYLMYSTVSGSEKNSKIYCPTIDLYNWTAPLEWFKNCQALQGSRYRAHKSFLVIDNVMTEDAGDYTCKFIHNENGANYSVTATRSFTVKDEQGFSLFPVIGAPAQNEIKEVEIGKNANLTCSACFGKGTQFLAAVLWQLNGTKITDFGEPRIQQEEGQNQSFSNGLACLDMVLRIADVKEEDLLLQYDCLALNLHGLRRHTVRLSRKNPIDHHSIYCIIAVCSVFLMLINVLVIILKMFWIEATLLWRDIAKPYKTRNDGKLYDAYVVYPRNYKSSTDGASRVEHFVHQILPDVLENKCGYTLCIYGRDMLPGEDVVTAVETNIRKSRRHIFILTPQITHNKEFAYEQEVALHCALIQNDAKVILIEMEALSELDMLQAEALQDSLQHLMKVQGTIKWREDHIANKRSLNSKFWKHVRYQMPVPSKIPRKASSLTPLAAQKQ
Of the large screens only hits and unclear results are named; the others gave an inactive call.

CC(C)[C@H]1NC(=O)[C@@H]2[C@@H](NC(=O)NC3CCCCC3)CCN2C1=O	ST2 inh 43.0%
COc1ccc(-n2c(=O)c3c(n4cnnc24)-c2ccccc2CC32CCCC2)cc1	none
Cc1ccc(C(=O)N2CCCc3ccccc32)cc1Br	none
O=C(CSc1ccc2nnc(-c3cccnc3)n2n1)N1CCCCC1c1ccc(F)cc1 (configuration not stated)	none
O=C(Nc1ccccc1I)c1cc([N+](=O)[O-])ccc1Cl	none
O=c1[nH]c(Nc2ccccc2Cl)nnc1Cc1ccccc1	none
O=C(c1ccc(F)cc1)N(Cc1ccccc1)Cc1ccccc1	none
Cc1cc(F)ccc1NC(=O)CCC1CCCN(C(=O)c2ccc(=O)n(C)n2)C1 (configuration not stated)	none
Cc1c[nH]c(C(=O)N2CCCC3(C2)C(=O)Nc2ccccc23)c1 (configuration not stated)	none
O=C(Cn1cnc2c(cnn2-c2ccc(F)cc2)c1=O)N1CCCCC1	none
CC(C)Cn1c(CN2CCC(CN)C2)nc2ccccc21 (configuration not stated)	none
CC(C)(C)CN1CCCC2(CCN(C(=O)c3cn4cc(Cl)ccc4n3)C2)C1 (configuration not stated)	none
Cc1nn(-c2cccc(Cl)c2)c2c1C(c1cccc([N+](=O)[O-])c1)C(C#N)=C(N)O2 (configuration not stated)	ST2 inh 45%
Cc1cc(OCC(O)CNC(C)C)ccc1Cl (configuration not stated)	none
Cc1nc2c(C(=O)N3CCCC3)c[nH]n2c(=O)c1Cc1ccccc1Cl	none
CN(C)S(=O)(=O)Nc1ccc(N2CCC(NCC3(c4ccccc4)CCOCC3)CC2)cc1	none
O=C(c1cccc(F)c1)N1CCN(C2CCN(Cc3ccccc3)CC2)CC1	none
CCOc1ccc(N2C(=O)S/C(=C\c3ccc(C)o3)C2=O)cc1	ST2 inh 34.0%
COc1ccc(NS(=O)(=O)c2ccc(N=Cc3cc(Br)ccc3O)cc2)nn1	none
COc1cc(/C=C2\SC(N)=NC2=O)cc(OC)c1O	none
CCOc1ccc(/C=C2\N=C(c3cc([N+](=O)[O-])cc([N+](=O)[O-])c3)OC2=O)cc1	ST2 inh 40.0%
CN1CC2(CCCN(c3noc(-c4ccccc4)n3)CC2)OC1=O (configuration not stated)	none
CCOc1cccc(S(=O)(=O)N=C2C=C(C(C)(C)C)C(=O)C(C(C)(C)C)=C2)c1	none
c1cnc(N2CCCCCCC2)c(CNCc2nc3ccccc3[nH]2)c1	none
Cc1cccc(N2C(=O)CC3CS(=O)(=O)CC32)c1C (configuration not stated)	none
COc1cc(CN2CCC(C)CC2)c([N+](=O)[O-])cc1OC	none
CC(C)C1NC(=O)CNC(=O)C2CCCN2C(=O)C(Cc2c[nH]c3ccccc23)NC(=O)CNC(=O)C(C(O)c2ccc(O)cc2)NC(=O)CNC1=O (configuration not stated)	none
CC(c1ccccc1)N1C(=O)c2ccccc2C1C(=O)NC1CCCCC1 (configuration not stated)	none
COc1ccc(/C=C2\CCC/C(=C\c3ccc(OC)c(OC)c3)C2=O)cc1OC	ST2 inh 30%
O=C(CSc1nc(-c2ccc(F)cc2)[nH]c1-c1ccccc1)Nc1nccs1	none
COc1c(O)cc2c(c1O)C(C(C)O)OC2=O (configuration not stated)	none
O=C(NCc1ccc2c(c1)OCO2)C1C2C=CC3(CN(Cc4cccs4)C(=O)C13)O2 (configuration not stated)	none
Clc1ccc(CN2CCN(c3ccccn3)CC2)cc1Cl	none
CC1=CC(C)(C)N(C(=O)C(C)N2C(=O)c3ccccc3C2=O)c2cc(C)c(C)cc21 (configuration not stated)	none
CCCN1C(=O)/C(=C2\SC(N)=NC2=O)c2cc(Br)ccc21	ST2 inh 33%
O=C1C(=Nc2cccc(F)c2)c2ccccc2N1CN1CCN(c2ccccc2)CC1	none
N#Cc1ccc(-c2csc(NC(=O)c3cc(=O)c4ccccc4o3)n2)cc1	none
Oc1c(Cl)cc(Br)cc1C=Nc1ccccc1	none
CC(C)N1CCC(NCc2cccnc2N(C)Cc2ccccc2)CC1	none
CC(=O)c1ccc(NC(=O)N[C@H]2CO[C@H]3[C@@H]2OC[C@@H]3Nc2nccc(-c3cccc(F)c3)n2)cc1	none
CN(Cc1ccccc1)c1ncccc1CNC(=O)C1(C)CCCO1 (configuration not stated)	ST2 inh 35%
Cc1cc(C)cc(N(C(=O)c2ccc(C(C)(C)C)cc2)C2C=CS(=O)(=O)C2)c1 (configuration not stated)	none
CCNC(=O)O[C@@H]1CO[C@H]2[C@@H]1OC[C@@H]2NC(=S)Nc1cccc(C(=O)OC)c1	ST2 inh 34.0%
CCCSc1nc2c(c(=O)n1-c1ccc(F)cc1)SCC2	none
CCOc1ccc(S(=O)(=O)N=C2C=C(Nc3ccccc3)C(=O)c3ccccc32)cc1	ST2 inh 87%
COc1ccccc1N/C=C(\C#N)c1nc(-c2ccc3c(c2)OCO3)cs1	ST2 inh 41%
O=C(c1ccc(NCc2cccnc2)nc1)N1CCCC(c2ccccc2)CC1 (configuration not stated)	none
COc1ccc(CCC(=O)Nc2ccc(N(C)C)cc2)cc1	ST2 inh 46.0%
O=C(Nc1cccc([N+](=O)[O-])c1)c1ccccc1Cl	none
O=C(C1CC1)N1CCc2cc(S(=O)(=O)NCc3ccc(F)cc3)ccc21	none
CN1CCN(C)C2(CCN(C(=O)c3nn(C)c4ccccc34)CC2)C1	none
CC(CS(=O)O)C(=O)O (configuration not stated)	none
COc1ccc(NC2CCCN(C(=O)/C=C/c3cccc(Cl)c3)C2)cc1OC (configuration not stated)	none
CCOc1ccc(-c2n[nH]c(C)c2Oc2ccccc2)c(O)c1	none
O=C(N[C@H]1C[C@H]2C(=O)NC[C@@H](CCC(=O)N3CCN(c4ccccn4)CC3)N2C1)c1cccs1	ST2 inh 33.0%
CC(=O)NC(C(N)=O)C(SCc1ccccc1)c1c[nH]c2ccccc12 (configuration not stated)	none
Cc1cc(-n2ccnc2C)n2c(nc3ccccc32)c1C#N	none
COc1ccc(CNc2ccc3c(c2)ncn3C2CCCCC2)cc1OC	ST2 inh 33.0%
Cc1cccc(NC(=O)CN2C(=O)C(=O)c3ccccc32)c1	none
C=CCNC(=O)c1cc(-c2cc(OC)ccc2OC)on1	none
CC(=O)Nc1ccc(/C=C2/OC(=O)c3c2cc(C)[nH]c3=O)cc1	ST2 inh 46.0%
COc1ccc(NC2(C(=O)N3[C@@H]4CC[C@H]3CNC(=O)C4)CCCC2)cc1	none
Cc1ccccc1NC(=O)C1C2CCCCC21 (configuration not stated)	none
O=C(N[C@H]1CCN2C(=O)c3cc(-c4ccccc4F)ccc3NC(=O)[C@@H]2C1)c1ccco1	ST2 inh 60%
COc1cccc(N2C(=O)NC3CC2(C)Oc2ccccc23)c1 (configuration not stated)	none
CC(C)Oc1cccc(C(=O)C2CCCN(C(=O)/C=C/c3cccs3)C2)c1 (configuration not stated)	none
COc1cc2c(cc1OC)C(C(=O)NCCCN1CCCC1)C(c1cccs1)N(C)C2=O (configuration not stated)	none
O=C(c1cccs1)N1CCN=C1SCc1cccc(Cl)c1	none
Cc1nn(CCC(=O)N2CCOC3(CNCCOC3)C2)c(C)c1C (configuration not stated)	none
CCC(C)NC(=O)c1noc2c1CCc1cc(OC)ccc1-2 (configuration not stated)	none
COc1ccc(-n2ncc3c(NCCc4ccc(OC)c(OC)c4)ncnc32)cc1	none
COc1ccc(Br)cc1/C=C1N=C(/C=C/c2ccccc2OC)OC\1=O	none
COc1ccc(C2=Nc3ccccc3N=C(c3cc(OC)ccc3O)C2)cc1	none
O=C(O)CCC(=O)N1CC[C@H](c2nc3ccccc3s2)C1	none
Cc1ccc(-c2nc3sccn3c2Nc2ccccc2C)cc1	none
N#C/C(=C\c1cccc([N+](=O)[O-])c1)c1nc(-c2ccc3c(c2)OCO3)cs1	none
O=[N+]([O-])c1cccc(N=Cc2ccc(Br)c([N+](=O)[O-])c2)c1	none
COc1cc(CN2CCc3c(cc(-c4ccccc4OC)c(=O)n3Cc3ccccc3)C2)ccc1O	none
